# Laboratory results published in the supplement of paper PMC8728848.
# This is one part of a sample in which the strongest signals are shown more often than they occur.
# B1: FliC (Clostridium difficile) (protein)
# chain: MRVNTNVSALIANNQMGRNVNGQSKSMEKLSSGVRIKRAADDAAGLAISEKMRAQIKGLDQAGRNVQDGISVVQTAEGSLEETGNILQRMRTLSLQSANEINNTEEREKIADELTQLKDEIERISSSTEFNGKKLLDGTSSTIRLQVGASYGTNVSGTSNNNNEIKIQLVNTASIMASAGITTASIGSMKAGGTTGTDAAKTMVSSLDAALKSLNSSRAKLGAQQNRLESTQNNLNNTLENVTAAESRIRDTDVASEMVNLSKMNILVQASQSMLAQANQQPQGVLQLLG
# How the values were obtained:
# Experiment in all cases: glycan array binding signal (z-score within array); higher = stronger binding
# Details in all cases: glycan notation: IUPAC condensed, linker removed
# [1] = molecular target: Fuc(a1-2)Gal(b1-3)GalNAc(a1-3)[Fuc(a1-2)]Gal(b1-4)Glc
# Summary of the method: (§1)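 The binding signal is a Z-score computed within each array. Data were drawn from 3228 arrays in the Consortium for Functional Glycomics database, restricted to those with a known protein sequence. Scores were averaged over arrays of the same protein sequence at different concentrations or buffers, and over linkers, and negative values can be taken as non-binding.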
# [2] = molecular target: Fuc(a1-2)Gal(b1-3)[Fuc(a1-4)]GlcNAc(b1-2)Man(a1-3)[Fuc(a1-2)Gal(b1-3)[Fuc(a1-4)]GlcNAc(b1-2)Man(a1-3)]Man(b1-4)GlcNAc(b1-4)GlcNAc
# Summary of the method: as §1
# [3] = molecular target: Fuc(a1-2)Gal(b1-4)GlcNAc(b1-3)Gal(b1-4)GlcNAc(b1-2)Man(a1-3)[Fuc(a1-2)Gal(b1-4)GlcNAc(b1-3)Gal(b1-4)GlcNAc(b1-2)Man(a1-6)]Man(b1-4)GlcNAc(b1-4)GlcNAc
# Summary of the method: as §1
# [4] = molecular target: Fuc(a1-2)Gal(b1-4)[Fuc(a1-3)]GlcNAc(b1-2)[Fuc(a1-2)Gal(b1-4)[Fuc(a1-3)]GlcNAc(b1-4)]Man(a1-3)[Fuc(a1-2)Gal(b1-4)[Fuc(a1-3)]GlcNAc(b1-2)Man(a1-6)]Man(b1-4)GlcNAc(b1-4)GlcNAc
# Summary of the method: as §1
# [5] = molecular target: Fuc(a1-2)Gal6S(b1-3)GlcNAc6S
# Summary of the method: as §1
# [6] = molecular target: Fuc(a1-2)[Gal(a1-3)]Gal
# Summary of the method: as §1
# [7] = molecular target: Fuc(a1-2)[Gal(a1-3)]Gal(b1-3)GlcNAc(b1-3)GalNAc
# Summary of the method: as §1
# [8] = molecular target: Fuc(a1-2)[GalNAc(a1-3)]Gal(b1-3)GlcNAc(b1-2)Man(a1-3)[Fuc(a1-2)[GalNAc(a1-3)]Gal(b1-3)GlcNAc(b1-2)Man(a1-6)]Man(b1-4)GlcNAc(b1-4)[Fuc(a1-6)]GlcNAc
# Summary of the method: as §1
# [9] = molecular target: Fuc(a1-2)[GalNAc(a1-3)]Gal(b1-3)GlcNAc(b1-6)GalNAc
# Summary of the method: as §1
# [10] = molecular target: Fuc(a1-2)[GalNAc(a1-4)]Gal(b1-4)GlcNAc
# Summary of the method: as §1
# [11] = molecular target: Fuc(a1-3)[Gal(b1-4)]GlcNAc(b1-3)Gal(b1-4)[Fuc(a1-3)]GlcNAc(b1-3)Gal(b1-4)[Fuc(a1-3)]GlcNAc
# Summary of the method: as §1
# [12] = molecular target: Gal(a1-3)Fuc(a1-2)Gal(b1-4)GlcNAc(b1-3)[Gal(a1-3)Fuc(a1-2)Gal(b1-4)GlcNAc(b1-6)]GalNAc
# Summary of the method: as §1
# [13] = molecular target: Gal(a1-3)Gal(b1-3)GlcNAc
# Summary of the method: as §1
# [14] = molecular target: Gal(a1-3)Gal(b1-4)GlcNAc(b1-2)Man(a1-3)[Gal(a1-3)Gal(b1-4)GlcNAc(b1-2)Man(a1-6)]Man(b1-4)GlcNAc(b1-4)GlcNAc
# Summary of the method: as §1
# [15] = molecular target: Gal(a1-4)Gal(b1-3)GlcNAc(b1-2)Man(a1-3)[Gal(a1-4)Gal(b1-3)GlcNAc(b1-2)Man(a1-6)]Man(b1-4)GlcNAc(b1-4)GlcNAc
# Summary of the method: as §1
# [16] = molecular target: Gal(a1-4)Gal(b1-4)GlcNAc(b1-3)Gal(b1-4)Glc
# Summary of the method: as §1
# [17] = molecular target: Gal(b1-3)GlcNAc(a1-6)Gal(b1-4)GlcNAc
# Summary of the method: as §1
# [18] = molecular target: Gal(b1-3)GlcNAc6S
# Summary of the method: as §1
# [19] = molecular target: Gal(b1-3)[Neu5Ac(a2-6)]GlcNAc(b1-4)Gal(b1-4)Glc
# Summary of the method: as §1
# [20] = molecular target: Gal(b1-4)GlcNAc(b1-2)Man(a1-3)Man(b1-4)GlcNAc(b1-4)GlcNAc
# Summary of the method: as §1
# [21] = molecular target: Gal(b1-4)GlcNAc(b1-2)Man(a1-3)[Gal(b1-4)GlcNAc(b1-2)Man(a1-6)]Man(b1-4)GlcNAc(b1-4)GlcNAc
# Summary of the method: as §1
# [22] = molecular target: Gal(b1-4)GlcNAc(b1-2)[Gal(b1-4)GlcNAc(b1-4)]Man(a1-3)[GlcNAc(b1-4)][Gal(b1-4)GlcNAc(b1-2)Man(a1-6)]Man(b1-4)GlcNAc(b1-4)GlcNAc
# Summary of the method: as §1
# [23] = molecular target: Gal(b1-4)GlcNAc(b1-2)[Gal(b1-4)GlcNAc(b1-6)]Man(a1-6)[Gal(b1-4)GlcNAc(b1-2)Man(a1-3)]Man(b1-4)GlcNAc(b1-4)[Fuc(a1-6)]GlcNAc
# Summary of the method: as §1
# [24] = molecular target: Gal(b1-4)GlcNAc(b1-3)Gal(b1-4)GlcNAc(b1-2)Man(a1-3)[Gal(b1-4)GlcNAc(b1-3)Gal(b1-4)GlcNAc(b1-2)Man(a1-6)]Man(b1-4)GlcNAc(b1-4)[Fuc(a1-6)]GlcNAc
# Summary of the method: as §1
# [25] = molecular target: Gal(b1-4)GlcNAc(b1-3)Gal(b1-4)GlcNAc(b1-3)Gal(b1-4)GlcNAc(b1-2)Man(a1-3)[Gal(b1-4)GlcNAc(b1-3)Gal(b1-4)GlcNAc(b1-3)Gal(b1-4)GlcNAc(b1-2)Man(a1-6)]Man(b1-4)GlcNAc(b1-4)GlcNAc
# Summary of the method: as §1
# [26] = molecular target: Gal(b1-4)GlcNAc(b1-3)Gal(b1-4)GlcNAc(b1-3)[Gal(b1-4)GlcNAc(b1-3)Gal(b1-4)GlcNAc(b1-6)]GalNAc
# Summary of the method: as §1
# [27] = molecular target: Gal(b1-6)Gal
# Summary of the method: as §1
# [28] = molecular target: Gal3S(b1-4)Glc
# Summary of the method: as §1
# [29] = molecular target: Gal4S6S(b1-4)GlcNAc
# Summary of the method: as §1
binder,measurement,setting,value
B1,glycan array binding signal (z-score),[1],0.883
same,glycan array binding signal (z-score),[2],0.721
same,glycan array binding signal (z-score),[3],0.257
same,glycan array binding signal (z-score),[4],0.298
same,glycan array binding signal (z-score),[5],0.013
same,glycan array binding signal (z-score),[6],0.187
same,glycan array binding signal (z-score),[7],0.173
same,glycan array binding signal (z-score),[8],1.26
same,glycan array binding signal (z-score),[9],-0.176
same,glycan array binding signal (z-score),[10],-0.165
same,glycan array binding signal (z-score),[11],-0.069
same,glycan array binding signal (z-score),[12],-0.356
same,glycan array binding signal (z-score),[13],4.21
same,glycan array binding signal (z-score),[14],8.29
same,glycan array binding signal (z-score),[15],4.1
same,glycan array binding signal (z-score),[16],0.243
same,glycan array binding signal (z-score),[17],-0.584
same,glycan array binding signal (z-score),[18],-0.373
same,glycan array binding signal (z-score),[19],-0.467
same,glycan array binding signal (z-score),[20],-0.407
same,glycan array binding signal (z-score),[21],0.049
same,glycan array binding signal (z-score),[22],-0.113
same,glycan array binding signal (z-score),[23],0.28
same,glycan array binding signal (z-score),[24],2.39
same,glycan array binding signal (z-score),[25],2.15
same,glycan array binding signal (z-score),[26],2.33
same,glycan array binding signal (z-score),[27],0.447
same,glycan array binding signal (z-score),[28],-0.03
same,glycan array binding signal (z-score),[29],-0.316
